Reference: the supplement of paper PMC10849652
Of roughly 7,900 targets only a part is listed; those with a hit were picked by preference. About 0.6% of all pairs of compound and target were hits. Values without a mark were called inactive.

Columns and labels:
Experiment in all cases: log2 fold change, soluble protein after heating vs DMSO (PISA); higher = thermal stabilisation; K562 cells, 10 uM, 30 min; active = over 0.2 and 3.5 SD of the protein, either way, in both replicates (recomputed)
saracatinib = compound: CN1CCN(CCOc2cc(OC3CCOCC3)c3c(Nc4c(Cl)ccc5c4OCO5)ncnc3c2)CC1 [saracatinib]
Method in brief: (§1)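 Soluble protein was defined as the supernatant after 21,000xg for 90 min. It came from K562 cells at 2×10^6 cells/mL given 10 μM compound for 30 min, heated in aliquots for 3 min across 48°C-58°C, pooled, and extracted in PBS with 0.5% NP-40 at 4°C, and was quantified by TMTpro 16plex LC-MS/MS with equalised channel sums. Thermal stability against control samples, from duplicates, is reported as log2 fold change.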

sotrastaurin = compound: CN1CCN(c2nc(C3=C(c4c[nH]c5ccccc45)C(=O)NC3=O)c3ccccc3n2)CC1 [sotrastaurin]
Method in brief: as §1

Tubastatin A = compound: CN1CCc2c(c3ccccc3n2Cc2ccc(C(=O)NO)cc2)C1 [Tubastatin A]
Method in brief: as §1

defactinib = compound: CNC(=O)c1ccc(Nc2ncc(C(F)(F)F)c(NCc3nccnc3N(C)S(C)(=O)=O)n2)cc1 [defactinib]
Method in brief: as §1

[1] = compound: CNc1nc(-c2ccc3c(N)n[nH]c3c2)cc(N2C[C@@H](C(=O)NC3CCCCC3)CC[C@H]2C)n1
Method in brief: as §1

[2] = compound: COC(=O)[C@H](CCSC)NC(=O)C1=C(C=C(C=C1)NC[C@H](CS)N)C2=CC=CC=C2
Method in brief: as §1

[3] = compound: CNC(=O)C1=CC=CC=C1NC2=NC(=NC=C2Cl)NC3=C(C=C(C=C3)N4CCOCC4)OC
Method in brief: as §1

alvocidib = compound: CN1CC[C@H](c2c(O)cc(O)c3c(=O)cc(-c4ccccc4Cl)oc23)[C@H](O)C1 [alvocidib]
Method in brief: as §1

rucaparib = compound: CNCc1ccc(-c2[nH]c3cc(F)cc4c3c2CCNC4=O)cc1 [rucaparib]
Method in brief: as §1

encorafenib = compound: COC(=O)N[C@@H](C)CNc1nccc(-c2cn(C(C)C)nc2-c2cc(Cl)cc(NS(C)(=O)=O)c2F)n1 [encorafenib]
Method in brief: as §1

Chain of UniProt O94913 (O94913 whole entry, looked up): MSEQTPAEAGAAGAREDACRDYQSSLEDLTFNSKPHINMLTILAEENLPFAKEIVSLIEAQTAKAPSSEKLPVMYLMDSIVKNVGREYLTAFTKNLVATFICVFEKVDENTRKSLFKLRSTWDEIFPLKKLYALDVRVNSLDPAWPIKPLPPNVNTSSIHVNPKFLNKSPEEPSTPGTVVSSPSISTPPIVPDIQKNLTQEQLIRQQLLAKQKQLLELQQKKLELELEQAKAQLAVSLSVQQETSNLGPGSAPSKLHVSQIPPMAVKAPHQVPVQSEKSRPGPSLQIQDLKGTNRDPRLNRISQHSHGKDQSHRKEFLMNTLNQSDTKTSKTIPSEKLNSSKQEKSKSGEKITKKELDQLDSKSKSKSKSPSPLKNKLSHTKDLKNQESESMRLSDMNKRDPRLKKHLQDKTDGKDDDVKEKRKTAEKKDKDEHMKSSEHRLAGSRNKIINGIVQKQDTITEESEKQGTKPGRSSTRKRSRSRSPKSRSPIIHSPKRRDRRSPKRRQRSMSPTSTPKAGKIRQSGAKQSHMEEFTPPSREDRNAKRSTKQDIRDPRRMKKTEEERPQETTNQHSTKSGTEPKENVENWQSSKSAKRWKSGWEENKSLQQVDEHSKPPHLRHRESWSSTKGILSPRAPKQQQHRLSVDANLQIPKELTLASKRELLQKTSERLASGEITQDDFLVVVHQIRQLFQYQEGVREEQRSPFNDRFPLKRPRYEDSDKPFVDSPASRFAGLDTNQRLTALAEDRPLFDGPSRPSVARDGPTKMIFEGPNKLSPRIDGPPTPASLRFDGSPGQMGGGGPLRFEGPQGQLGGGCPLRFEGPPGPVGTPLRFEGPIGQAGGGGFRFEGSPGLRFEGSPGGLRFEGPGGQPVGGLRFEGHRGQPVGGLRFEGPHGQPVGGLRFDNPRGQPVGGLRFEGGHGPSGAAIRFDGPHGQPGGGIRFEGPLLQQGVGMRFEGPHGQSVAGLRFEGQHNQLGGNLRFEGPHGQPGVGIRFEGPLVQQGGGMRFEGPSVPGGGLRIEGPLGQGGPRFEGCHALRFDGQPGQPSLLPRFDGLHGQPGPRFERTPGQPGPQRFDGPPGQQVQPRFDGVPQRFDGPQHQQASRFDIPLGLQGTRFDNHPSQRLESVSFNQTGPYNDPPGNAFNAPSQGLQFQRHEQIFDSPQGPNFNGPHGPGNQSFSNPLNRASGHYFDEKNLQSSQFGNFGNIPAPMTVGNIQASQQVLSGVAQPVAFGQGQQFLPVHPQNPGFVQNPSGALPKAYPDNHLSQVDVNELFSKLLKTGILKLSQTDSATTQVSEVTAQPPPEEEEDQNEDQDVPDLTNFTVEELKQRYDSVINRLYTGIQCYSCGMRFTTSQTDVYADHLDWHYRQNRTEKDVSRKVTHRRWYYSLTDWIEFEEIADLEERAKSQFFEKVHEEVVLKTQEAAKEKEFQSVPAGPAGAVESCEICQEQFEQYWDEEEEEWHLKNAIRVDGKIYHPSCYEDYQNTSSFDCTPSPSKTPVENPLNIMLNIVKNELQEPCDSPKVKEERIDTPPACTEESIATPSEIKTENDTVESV
Chain of UniProt Q9BZL4 (Q9BZL4 whole entry, looked up): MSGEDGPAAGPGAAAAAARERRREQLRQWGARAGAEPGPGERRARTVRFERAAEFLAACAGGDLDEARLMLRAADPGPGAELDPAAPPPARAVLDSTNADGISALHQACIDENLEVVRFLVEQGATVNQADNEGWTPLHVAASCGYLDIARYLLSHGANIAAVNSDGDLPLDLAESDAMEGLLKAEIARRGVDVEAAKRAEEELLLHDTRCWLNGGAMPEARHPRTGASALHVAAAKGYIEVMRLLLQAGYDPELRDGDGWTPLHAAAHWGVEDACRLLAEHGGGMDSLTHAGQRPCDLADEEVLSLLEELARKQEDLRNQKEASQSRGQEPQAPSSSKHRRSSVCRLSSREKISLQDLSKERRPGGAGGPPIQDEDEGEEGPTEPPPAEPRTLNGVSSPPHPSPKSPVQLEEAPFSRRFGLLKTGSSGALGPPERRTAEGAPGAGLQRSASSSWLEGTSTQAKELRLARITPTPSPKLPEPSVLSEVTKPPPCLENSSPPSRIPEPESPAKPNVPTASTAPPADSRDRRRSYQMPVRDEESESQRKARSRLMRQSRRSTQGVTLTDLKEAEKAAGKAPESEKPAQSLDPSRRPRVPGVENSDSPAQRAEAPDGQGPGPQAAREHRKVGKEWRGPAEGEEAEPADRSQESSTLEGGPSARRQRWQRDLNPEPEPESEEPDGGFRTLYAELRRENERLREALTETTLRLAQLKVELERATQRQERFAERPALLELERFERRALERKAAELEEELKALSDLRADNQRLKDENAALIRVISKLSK
Chain of UniProt Q15111 (Q15111 whole entry, looked up): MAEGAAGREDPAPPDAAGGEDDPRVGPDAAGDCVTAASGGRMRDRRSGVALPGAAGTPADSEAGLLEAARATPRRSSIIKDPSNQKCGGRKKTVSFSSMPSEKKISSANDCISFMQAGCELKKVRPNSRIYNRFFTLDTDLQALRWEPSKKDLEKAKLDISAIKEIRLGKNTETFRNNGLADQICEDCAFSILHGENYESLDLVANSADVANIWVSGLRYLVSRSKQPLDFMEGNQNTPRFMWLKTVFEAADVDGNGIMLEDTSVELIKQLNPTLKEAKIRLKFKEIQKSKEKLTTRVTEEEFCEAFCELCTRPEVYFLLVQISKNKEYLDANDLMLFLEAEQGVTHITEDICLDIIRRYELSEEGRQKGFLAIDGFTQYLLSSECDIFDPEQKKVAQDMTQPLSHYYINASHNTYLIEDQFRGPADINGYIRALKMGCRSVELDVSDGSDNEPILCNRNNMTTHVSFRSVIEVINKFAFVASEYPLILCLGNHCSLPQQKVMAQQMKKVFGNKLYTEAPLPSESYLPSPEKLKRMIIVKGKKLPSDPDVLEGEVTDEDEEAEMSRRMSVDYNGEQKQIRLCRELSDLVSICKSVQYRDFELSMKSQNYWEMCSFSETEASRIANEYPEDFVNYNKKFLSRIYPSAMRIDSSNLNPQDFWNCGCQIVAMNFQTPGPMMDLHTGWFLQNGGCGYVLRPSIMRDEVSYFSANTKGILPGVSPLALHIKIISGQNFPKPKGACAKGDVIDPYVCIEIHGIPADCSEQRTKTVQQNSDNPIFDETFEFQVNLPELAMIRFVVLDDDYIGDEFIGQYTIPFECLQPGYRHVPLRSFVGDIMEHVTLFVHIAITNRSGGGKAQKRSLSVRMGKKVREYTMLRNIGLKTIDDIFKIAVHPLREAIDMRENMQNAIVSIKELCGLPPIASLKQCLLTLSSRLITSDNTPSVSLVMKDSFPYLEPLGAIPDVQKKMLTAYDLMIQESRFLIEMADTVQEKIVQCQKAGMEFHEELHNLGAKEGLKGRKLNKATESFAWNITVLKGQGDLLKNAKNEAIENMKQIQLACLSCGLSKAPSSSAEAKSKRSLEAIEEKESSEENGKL
Chain of UniProt Q9UHX1 (Q9UHX1 whole entry, looked up): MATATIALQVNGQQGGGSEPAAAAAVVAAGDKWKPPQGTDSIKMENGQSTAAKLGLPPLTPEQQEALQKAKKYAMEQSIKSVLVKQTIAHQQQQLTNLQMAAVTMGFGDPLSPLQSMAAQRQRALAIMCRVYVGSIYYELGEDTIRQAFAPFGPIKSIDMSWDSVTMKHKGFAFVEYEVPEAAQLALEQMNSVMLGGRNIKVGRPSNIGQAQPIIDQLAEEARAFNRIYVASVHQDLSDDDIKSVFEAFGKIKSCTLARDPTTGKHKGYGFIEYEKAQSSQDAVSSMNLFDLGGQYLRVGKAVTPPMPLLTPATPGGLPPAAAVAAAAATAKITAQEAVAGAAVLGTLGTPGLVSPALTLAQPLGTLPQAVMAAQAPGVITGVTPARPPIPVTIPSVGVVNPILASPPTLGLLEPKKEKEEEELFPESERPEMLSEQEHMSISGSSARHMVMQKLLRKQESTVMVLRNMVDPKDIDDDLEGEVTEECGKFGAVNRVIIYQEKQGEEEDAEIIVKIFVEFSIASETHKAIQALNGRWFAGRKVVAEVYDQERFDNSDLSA
Chain of UniProt P60484 (P60484 whole entry, looked up): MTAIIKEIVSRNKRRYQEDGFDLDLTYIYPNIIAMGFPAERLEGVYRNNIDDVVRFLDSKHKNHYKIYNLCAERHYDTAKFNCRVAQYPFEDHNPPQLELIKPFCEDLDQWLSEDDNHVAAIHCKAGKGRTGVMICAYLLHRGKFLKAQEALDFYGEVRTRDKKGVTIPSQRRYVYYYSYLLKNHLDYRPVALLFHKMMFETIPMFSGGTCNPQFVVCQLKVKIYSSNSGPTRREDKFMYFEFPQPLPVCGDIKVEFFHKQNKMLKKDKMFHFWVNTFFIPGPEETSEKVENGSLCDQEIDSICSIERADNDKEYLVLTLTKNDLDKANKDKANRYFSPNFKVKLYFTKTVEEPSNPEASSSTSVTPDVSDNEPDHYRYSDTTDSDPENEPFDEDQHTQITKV

Target	log2 fold change (saracatinib)	log2 fold change (sotrastaurin)	log2 fold change (Tubastatin A)	log2 fold change (defactinib)	log2 fold change [1]	log2 fold change [2]	log2 fold change [3]	log2 fold change (alvocidib)	log2 fold change (rucaparib)	log2 fold change (encorafenib)
PSMC3 (UniProt E9PLG2)	-0.197	0.081	0.079	0.172	-0.252	-0.026	–	–	–	–
PSMD8 (UniProt K7ERW6)	–	–	0.235	0.011	–	0.066	–	–	–	–
PHRF1 (UniProt Q9P1Y6)	–	–	–	–	–	–	-0.022	–	–	–
PPP1R12B isoform 6 (UniProt O60237)	–	–	–	–	–	–	0	–	–	–
POLR2E (UniProt P19388)	-0.077	–	-0.009	0.216	0.104	-0.081	-0.076	0.212	0.153	0.025
PTEN isoform 2 (UniProt P60484)	–	–	–	–	–	–	-0.247	–	-0.108	0.015
PUF60 isoform 2 (UniProt Q9UHX1)	0.107	–	0.202	-0.165	-0.403	-0.089	–	-0.306	–	–
PLCL1 (UniProt Q15111)	–	0.032	0.166	-0.02	–	0.047	-0.131	0.109	0.2	0.018
PRKD2 (UniProt M0R346)	–	-0.247	–	–	–	–	–	–	–	–
PCBP2 (UniProt F8VZX2)	0.009	–	–	–	0.084	–	0.06	-0.3	–	–
PCF11 (UniProt O94913)	–	–	–	-0.059	–	0.095	–	0.027	-0.995 (active)	-0.06
PHLDB1 isoform 2 (UniProt Q86UU1)	-0.02	–	-0.023	-0.035	0.066	-0.001	-0.164	-0.353	0.011	0.089
PNN (UniProt Q9H307)	-0.037	-0.044	–	–	-0.071	–	-0.067	-0.12	0.303	-0.174
PDE4A (UniProt P27815)	–	–	0.054	-0.145	–	-0.018	0.017	-0.263	–	–
PPP1R12C (UniProt Q9BZL4)	-0.115	-0.157	0.014	-0.205	-0.164	0.035	0.113	–	0.184	-0.013
